Inconclusive results are not listed. Unmarked numbers belong to inactive results. Calls of active or inactive are those of the source. Calls follow the shape of the dose curve; as a rule, active = well fitted cell-killing curve with a large enough effect in the repeat runs; inconclusive = weak or mixed curves, or effect the other way; inactive = flat fitted curve, though single readings scatter.
% is scaled to controls: 0 for no effect and ±100 for the full control effect.

One assay in a line: cAMP Responsive Elements (CRE) small molecule antagonists, cell-based qHTS assay: qHTS cell viability counter screen (AID 2060913). Also: nearly all actives have a fitted effect of over 40% in size. As to conditions: CRE-bla HEK293T viability, CellTiter-Glo luminescence, 5 h; series mostly up to 92.4 µM; viability change, negative = cytotoxic: at the top concentration. In outline: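 CRE-bla HEK293T cells were seeded in assay medium with 10% dialyzed FBS, incubated 18 hrs at 37 C, then exposed to compounds plus 0.25 uM final NKH477 for 3 hrs. Viability was read by CellTiter-Glo luminescence after 30 min, in the same wells.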
Background: In qHTS, concentration-response curves come from the screen itself.
As to `CCC#N`, the “viability change, negative = cytotoxic” value is -6.76%.

`C=CCc1cc(OC)c2c(c1)OCO2`: the “viability change, negative = cytotoxic” value is 1.16%.

Turning to `CC(=NC#N)N(C)Cc1ccc(Cl)nc1`, the “viability change, negative = cytotoxic” value was 5.86%.

With `[CH3][Hg][Cl]`, the “viability change, negative = cytotoxic” value is 0.514%.

Take `CCCCOC(=O)c1ccccc1N`: the “viability change, negative = cytotoxic” value is -12.6%.

`CCC1(c2ccccc2)C(=O)N(COC)C(=O)N(COC)C1=O`: the “viability change, negative = cytotoxic” value is 1.7% [at 42.5 µM].

As to `CC(C)Nc1nc(Cl)nc(NC(C)C)n1`, the Potency result is “inactive”.

With `O=c1[nH]c2ccccc2n1C1CCNCC1`, the “viability change, negative = cytotoxic” value was 20.4% [at 42.5 µM].

Turning to `CCC(C)c1cc([N+](=O)[O-])cc([N+](=O)[O-])c1O` (stereo unspecified), the “viability change, negative = cytotoxic” value is 12.9%.

Turning to `CC1N=C(N)OC1c1ccccc1` (stereo unspecified), the “viability change, negative = cytotoxic” value was -1.82%.

With `CN(C)C(=O)C(c1ccccc1)c1ccccc1`, the Potency result is “inactive”.

Regarding `O=[N+]([O-])c1ccc(Cl)c(Cl)c1`, the Potency entry is “inactive”.

For `CN`, the “viability change, negative = cytotoxic” value was -15%.

`ClC(Cl)=C(c1ccc(Cl)cc1)c1ccccc1Cl`: the “viability change, negative = cytotoxic” value is -22.5%.

For the compound `OCCN(CCO)CCO`, the Potency entry was “inactive”.

As to `CC(=O)CCc1ccc2c(c1)OCO2`, the “viability change, negative = cytotoxic” value is 14.4%.

The nature of another assay: cAMP Responsive Elements (CRE) small molecule agonists, cell-based qHTS assay: qHTS cell viability counter screen (AID 2060914). Also: nearly all actives have a fitted effect of over 50% in size. Also: potency is read from the fitted curve at half-maximal effect. Conditions: CRE-bla HEK293T viability, CellTiter-Glo luminescence, 5 h; series mostly up to 92.4 µM; activity change, negative = cytotoxicity: at the top concentration. In outline:
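In the same wells as the reporter read, viability of CRE-bla HEK 293T cells was quantified by CellTiter-Glo luminescence after a 3 h compound exposure.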
For the compound `CCCCCCCCCCCCCN1CC(C)OC(C)C1` (stereo unspecified), the “activity change, negative = cytotoxicity” value was -12.7%.

Take `C[N+]1(CCF)[C@@H]2CC[C@H]1CC(OC(=O)C(O)(c1ccccc1)c1ccccc1)C2` (stereo partly specified): the “activity change, negative = cytotoxicity” value was 6.21% [at 42.5 µM].

Take `CCCCCCCCCCCCBr`: the “activity change, negative = cytotoxicity” value was -15.9%.

As for `CCOCn1c(-c2ccc(Cl)cc2)c(C#N)c(Br)c1C(F)(F)F`, the “activity change, negative = cytotoxicity” value was -21.9%.

With `Sc1ccccc1Cl`, the “activity change, negative = cytotoxicity” value was 1.21% [at 42.5 µM].

On to `CC[n+]1ccccc1`, for which the Potency result was “inactive”.

As to `Cl`, the Potency entry is “inactive”.

Take `O=[N+]([O-])c1ccc([As](=O)(O)O)cc1`: the “activity change, negative = cytotoxicity” value is 15.5% [at 42.5 µM].

With `CN(C)CCc1c[nH]c2cccc(OP(=O)(O)O)c12`, the “activity change, negative = cytotoxicity” value is -9.36%.

Turning to `Nc1ccc([N+](=O)[O-])cc1N`, the Potency result was “inactive”.

For the compound `Cc1ccc([N+](=O)[O-])cc1C`, the Potency result is “inactive”.

`Clc1ccc(CO/N=C(\Cn2ccnc2)c2ccc(Cl)cc2Cl)c(Cl)c1`: the “activity change, negative = cytotoxicity” value is -15.8% [at 42.5 µM].

In the case of `Clc1nc(Cl)nc(Nc2ccccc2Cl)n1`, the “activity change, negative = cytotoxicity” value is -0.418%.

As to `CC1(C)Cc2cccc(O)c2O1`, the “activity change, negative = cytotoxicity” value is -5.96%.

For the compound `COP(N)(=S)OC`, the “activity change, negative = cytotoxicity” value was 3.37%.

Turning to `OC(c1ccc(Cl)cc1)(c1cncnc1)c1ccccc1Cl` (stereo unspecified), the Potency result was “inactive”.

`CCOP(=O)(OCC)Oc1cc(C)nc(C(C)C)n1`: the “activity change, negative = cytotoxicity” value is -0.118%.

Regarding `C[C@]12CC[C@H]3[C@@H](CCC4=CC(=O)CC[C@@H]43)[C@@H]1CC[C@@H]2OC(=O)CCC1CCCCC1`, the “activity change, negative = cytotoxicity” value was -6.86% [at 42.5 µM].

For `CCOC(=O)NC(=S)Nc1ccccc1NC(=S)NC(=O)OCC`, the “activity change, negative = cytotoxicity” value was 20%.

As to `CC(CC(C(N)=O)(c1ccccc1)c1ccccc1)N(C)C` (stereo unspecified), the “activity change, negative = cytotoxicity” value is 8.12% [at 42.5 µM].

For the compound `CC(Cl)CCl` (stereo unspecified), the “activity change, negative = cytotoxicity” value was -5.73%.

Regarding `O=C(O)CBr`, the “activity change, negative = cytotoxicity” value was -0.721%.

As for `Cn1c(N)nc2c3cccnc3ccc21`, the “activity change, negative = cytotoxicity” value is 1.01%.

For the compound `CCO[C@H]1O[C@@H]2OC3(C)CC[C@H]4[C@H](C)CC[C@@H]([C@H]1C)[C@@]24OO3`, the “activity change, negative = cytotoxicity” value is -6.44% [at 42.5 µM].

As to `CCC#N`, the “activity change, negative = cytotoxicity” value was 8.94%.

For the compound `C=CCc1cc(OC)c2c(c1)OCO2`, the “activity change, negative = cytotoxicity” value was 6.71%.

On to `CC(=NC#N)N(C)Cc1ccc(Cl)nc1`, for which the “activity change, negative = cytotoxicity” value was -12%.

For the compound `[CH3][Hg][Cl]`, the “activity change, negative = cytotoxicity” value is 4.35%.

`CCCCOC(=O)c1ccccc1N`: the “activity change, negative = cytotoxicity” value is -20.4%.

For the compound `CCC1(c2ccccc2)C(=O)N(COC)C(=O)N(COC)C1=O`, the “activity change, negative = cytotoxicity” value was 2.26% [at 42.5 µM].

For `CC(C)Nc1nc(Cl)nc(NC(C)C)n1`, the Potency entry was “inactive”.

Regarding `O=c1[nH]c2ccccc2n1C1CCNCC1`, the Potency is 0.266 µM (active).

With `CCC(C)c1cc([N+](=O)[O-])cc([N+](=O)[O-])c1O` (stereo unspecified), the “activity change, negative = cytotoxicity” value was 3.78%.

On to `CC1N=C(N)OC1c1ccccc1` (stereo unspecified), for which the “activity change, negative = cytotoxicity” value is -2.42%.

As for `CN(C)C(=O)C(c1ccccc1)c1ccccc1`, the Potency result is “inactive”.

In the case of `O=[N+]([O-])c1ccc(Cl)c(Cl)c1`, the “activity change, negative = cytotoxicity” value was -2.37%.

`CN`: the “activity change, negative = cytotoxicity” value is 6.15%.

In the case of `ClC(Cl)=C(c1ccc(Cl)cc1)c1ccccc1Cl`, the “activity change, negative = cytotoxicity” value is -19%.

For the compound `OCCN(CCO)CCO`, the “activity change, negative = cytotoxicity” value was 6.77%.

As to `CC(=O)CCc1ccc2c(c1)OCO2`, the “activity change, negative = cytotoxicity” value is 0.0496%.

The values above are taken from PubChem BioAssay (Tox21).
